Assay results: PubChem BioAssay (NCATS)
Records with an inconclusive call do not appear. A number with no mark means an inactive call. Calls follow the shape of the dose curve; as a rule, active = well fitted cell-killing curve with a large enough effect; inconclusive = small, poorly fitted or top-dose-only effect, or effect the other way; inactive = no such curve, though single readings can be large or run the other way.

Test: MultiTox-Fluor Cytotoxicity Assay - LYMP1-002 - Dead Cells (AID 960);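 also: 0% = DMSO and 100% = tetraoctylammonium bromide; nearly all actives have a fitted effect of over 60% in size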
Conditions: LYMP1-002 lymphoblastoid cells, dead-cell protease fluorescence; series mostly up to 46.1 µM; cytotoxicity (dead cells): at the top concentration
Text: NIH Chemical Genomics Center [NCGC]
NIH Molecular Libraries Screening Centers Network [MLSCN]
National Institutes of Environmental Health Sciences [NIEHS]
National Toxicology Program [NTP]
We have developed a 1536-well cell-based assay for quantitative high throughput screening (qHTS) against a number of cell lines to determine in vitro cytotoxicity of small molecules. This particular assay uses a human lymphoblastoid cell line (LYMP1-002) purchased from Coriell Institute.
NCGC Assay Protocol Summary:
The MultiTox-Fluor Cytotoxicity Assay (Promega) is a homogeneous method to simultaneously measure the relative number of live and dead cells in culture by detecting changes in cell membrane integrity. There are two fluorogenic peptide substrates in the assay reagent. Viable cells are determined when the cell-permeant substrate (GF-AFC) enters the cell and is cleaved by protease from live cells resulting in liberated fluorophore. This live-cell protease activity restricted to viable cells is proportional to cell number. The dead cells are determined by using fluorogenic cell-impermeant peptide substrate (bis-AAF-R110) which cleaved by dead cell proteases leaking from damaged cell membrane.
Using the MultiTox-Fluor Cytotoxicity Assay, the relative number of dead cells was measured in the lymphoblastoid cell line with complete culture medium following compound treatment for 16 hours. The assay was performed in opaque black Kalypsys 1536-well plates. In the screen, tetraoctylammonium bromide was used as positive control. Library compounds were measured for their ability to cause acute toxicity in the cell line, as reflected by an increase in dead cell protease activity, in a concentration-dependent manner. Data were normalized to the controls for basal activity (DMSO only) and 100% stimulation (15 uM tetraoctylammonium bromide). AC50 values were determined from concentration-response data modeled with the standard Hill equation.
qHTS protocol for MultiTox-Fluor Cytotoxicity assay
[Step] [Parameter] [Value] [Description]
1. Reagent; 5 uL; 2500 lymphoblastoid cells/well
2. Time; 5 hr; 37 C incubation
4. Controls; 23 nL; Tetraoctylammonium bromide 6.4pM to 92 uM
5. Time; 16 hr; 37 C incubation
6. Reagent; 5 uL; MuliTox-Fluor Assay reagent
7. Time; 60 min; Room Temperature
8. Detection; dead-cell fluorescence (Ex/Em=485/520); EnVision plate reader
Keywords: cytotoxicity, lymphoblastoid cell line, fluorescence, NTPHTS, NTPHTS_NCGC, NIEHS, EPA, DSSTox, MLSMR, MLSCN, NIH Roadmap, qHTS, NCGC

SMILES | cytotoxicity (dead cells) [%]
CCOCCOCC | 8.86
Cc1ccc(Br)cc1 | 11
O=C(O)CNC(=O)c1ccc(CO)o1 | 9.43
CC(=O)c1ccccn1 | -8.27
c1ccsc1 | 10.3
C=C(C)C(=O)OCC(C)O (stereo not given) | 20.7
O=C(O)c1c(Cl)cccc1Cl | 12.6
CCOC(=O)C(C)C(C)=O (stereo not given) | 9.84
CCCCCCCCCCCCC1CO1 (stereo not given) | -13
COC(=O)CCC(=O)OC | -17.6
CC=O | -17.5
Nc1ccc([N+](=O)[O-])c(N)c1 | -6.8
CC(=O)OCCC(C)C | 9.74
CC1(N)CCC(C(C)(C)N)CC1 (stereo not given) | 0.229
CCN(CC)c1cccc(O)c1 | 25
Nc1cccc([N+](=O)[O-])c1 | 17.8
CCCCC(CC)C(=O)O (stereo not given) | 19.1
Cc1ccccc1C(=O)O | 15
O=C(O)c1ccc(C(=O)O)cc1 | 8.29
Cc1ccc2oc(=O)ccc2c1 | -10.7

SMILES | cytotoxicity (dead cells) [%]
Cc1ccc(C#N)cc1 | 24.9
O=Cc1c(Cl)cccc1Cl | 13.1
CSCCC=O | 13
Cc1cccc2cccnc12 | 21.5
ICCc1ccccc1 | -19.3
C=CCCC | 27.1
O=C(O[C@@H](C(=O)O)[C@@H](OC(=O)c1ccccc1)C(=O)O)c1ccccc1 | -1.95
Cc1ccco1 | 18.2
CCN(Cc1ccccc1)c1ccccc1 | 7.35
CC(C)(C)c1ccc(OCC2CO2)cc1 (stereo not given) | 5.17
C[C@@H]1CC2(OC[C@]3(C)O[C@H]23)O[C@H]2C[C@@]3(C)[C@@H]4CC[C@H]5C(C)(C)C(O[C@@H]6OC[C@@H](O)[C@H](O)[C@H]6O)CC[C@@]56C[C@@]46CC[C@]3(C)[C@@H]12 (stereo not given in full) | -9.07
C/C(C=O)=C/c1ccccc1 | 11.7
CCOc1ccc(NC(C)=O)cc1N | 33.6
CNC(=O)c1ccccc1 | 21.1
CCCC(C)CO (stereo not given) | 26.9
Cc1ccc([N+](=O)[O-])c(N)c1 | -6.07
CC(C)N(C)C | -3.79
Cc1ccc(C)c(N)c1 | 8.13
C=C(C)OC(C)=O | -11.4
CC(C)C(C)C | 8.64
